Values joined by “and” are separate entries in the source; they are usually repeats but may differ in a detail not shown here. Identical values can stand only once. Records with an inconclusive call do not appear. Entries that show only a call come without a potency. The source holds several records for some structures; these can differ, active in one and inactive in another. Active and inactive are the calls of the source. Unless noted, the call rests on the fitted dose curve; in most records, active means well fitted curve in the direction sought with a large enough effect in the repeat runs; inconclusive means weak or mixed curves; inactive means no such curve, though single readings can be large; an effect the other way counts as inactive or inconclusive.
Legend:
[1] = qHTS assay for small molecule agonists of the p53 signaling pathway (AID 651631; calls by dose curve; further: nearly all actives have a fitted effect of over 15% in size; further: potency means the concentration at half of the fitted maximal effect)
How it was run: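 Agonist mode screen using a stably integrated beta-lactamase gene under p53 response elements in HCT-116 cells. Compound exposure lasts 16 h at 37 °C; fluorescence intensity is measured following 2 h FRET substrate loading.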

[2] = qHTS assay for small molecules that induce genotoxicity in human embryonic kidney cells expressing luciferase-tagged ATAD5 (AID 651632); further: nearly all actives have a fitted effect of over 15% in size; further: potency means the concentration at half of the fitted maximal effect
How it was run: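 Test compounds were delivered by pin tool onto HEK293T reporter cells (2,000/well) expressing ATAD5 fused to luciferase. After 16 hr at 37C, 5% CO2, Amplite was added for 30 min at room temperature and luminescence was measured.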

[3] = qHTS assay for small molecule agonists of the p53 signaling pathway - cell viability (AID 651633; calls by dose curve; further: nearly all actives have a fitted effect of over 30% in size; further: potency means the concentration at half of the fitted maximal effect)
How it was run: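 p53RE-bla cells, seeded at 4,000 per well and rested 5 h at 37 C/5% CO2, received compounds in DMSO for 16 h at 37 C. CellTiter-Glo was then added, and luminescence was read after 30 min at room temperature to gauge cytotoxicity.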

[4] = qHTS assay for small molecules that induce genotoxicity in human embryonic kidney cells expressing luciferase-tagged ATAD5 - cell viability (AID 651634; calls by dose curve; further: nearly all actives have a fitted effect of over 25% in size; further: potency means the concentration at half of the fitted maximal effect)
How it was run: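 Quantitative high-throughput format. HEK293T cells expressing ATAD5 fused to luciferase were plated at 2,000 cells/well and treated 15.5 hr with compound versus DMSO. Viability was determined by fluorescent live-cell protease substrate, 30 min at 37C.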

[5] = qHTS assay for small molecule disruptors of the mitochondrial membrane potential (AID 720635); further: potency means the concentration at half of the fitted maximal effect
How it was run: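 HepG2 cells (2,000/well) attached overnight at 37C, then took compound for 1 hr at 37C, 5% CO2. Mito-MPS dye was added for 30 min; fluorescence was read at 490/535 nm (monomers) and 540/590 nm (aggregates).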

[6] = qHTS assay to test for compound auto fluorescence at 535 nm (green) in HepG2 cells (AID 720675)
[7] = qHTS assay to test for compound auto fluorescence at 460 nm (blue) in HEK293 cells (AID 720678)
How it was run: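 Cells were seeded and left to adhere for 4-5 hr at 37C. Compounds were then pin-transferred. After an overnight incubation at 37C under 5% CO2, intrinsic fluorescence at 405/460 nm was measured and referenced to triamterene.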

[8] = qHTS assay to test for compound auto fluorescence at 590 nm (red) in HEK293 cells (AID 720679)
How it was run: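 Each well held 2,000 HEK293 cells in medium containing 10% dialyzed FBS. Following 4-5 hr attachment at 37C, 23 nL test compound or DMSO was added; plates sat overnight, and red fluorescence (540/590nm) was recorded.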

[9] = qHTS assay for small molecule disruptors of the mitochondrial membrane potential - cell viability (AID 720634; calls by dose curve;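 further: human HepG2 liver cancer cells; series mostly up to about 83 µM; nearly all actives have a fitted effect of over 20% in size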)
How it was run: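 Same-well counter-screen: following the MMP dye addition, CellTiter-Glo was added to 1 hr compound-treated HepG2 cells and luminescence read after 30 min at room temperature.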

[10] = qHTS assay to test for compound auto fluorescence at 590 nm (red) in HepG2 cells (AID 720674)
How it was run: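 Intrinsic compound fluorescence in the red window (Ex/Em 540/590 nm) is measured in attached HepG2 cells exposed for 1 hr, DMSO vehicle as baseline, benchmarked to Rose Bengal sodium.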

Row | Structure (SMILES) | Potency [1] | Potency [2] | Potency [3] | Potency [4] | Potency [5] | Potency [6] | outcome [7] | Potency [8] | Potency [9] | Potency [10] | fluorescence, relative to Rose Bengal [10] | fluorescence, % of fluorescein control [6] | fluorescence, % of triamterene [7] | fluorescence, % of fluorescent control [8]
1 | Cc1c(OCC(F)(F)F)ccnc1CS(=O)c1nc2ccccc2[nH]1 (centres undefined) | inactive | inactive | inactive | inactive | 54.5 µM (active) | inactive | inactive | inactive |  |  |  |  |  | 
2 | CNCCCC12CCC(c3ccccc31)c1ccccc12 | inactive | inactive |  | inactive |  |  | inactive |  |  |  |  |  |  | 
3 | O=C(c1ccc(OCCN2CCCCC2)cc1)c1c(-c2ccc(O)cc2)sc2cc(O)ccc12 | 29.8 µM (active) and 68.7 µM (active) and 61.1 µM (active) |  | 29.8 µM (active) and 61.2 µM (active) and 61.1 µM (active) | 26.6 µM (active) and 54.5 µM (active) | 4.22 µM (active) and 1.72 µM (active) and 4.33 µM (active) |  | inactive |  | inactive | inactive |  |  |  | 
4 | c1ccc2c(c1)c1cccc3ccc4cccc2c4c31 | 60.7 µM (active) | inactive | 3.04 µM (active) and inactive | inactive | 30.6 µM (active) | inactive | inactive | inactive |  |  |  |  |  | 
5 | Cc1c(C(N)=O)cc([N+](=O)[O-])cc1[N+](=O)[O-] | inactive | inactive | inactive | inactive | inactive | inactive | inactive | inactive |  | inactive |  |  |  | 
6 | CN(C)c1nc(N(C)C)nc(N(C)C)n1 | inactive | inactive | inactive | inactive | inactive |  |  |  |  |  | 0.105% [at 18.6 µM] (inactive) and 0.0838% [at 3.72 µM] (inactive) | -0.0062% [at 18.6 µM] (inactive) and 0.0151% [at 3.72 µM] (inactive) | 0.0425% [at 18.6 µM] (inactive) and 0.0657% [at 3.72 µM] (inactive) | 0.0163% [at 18.6 µM] (inactive) and 0.505% [at 3.72 µM] (inactive)
7 | C[Si](C)(C)O[Si](C)(C)C | inactive | inactive | inactive | inactive | inactive | inactive | inactive | inactive |  |  |  |  |  | 
8 | O=C(/C=C/c1ccccc1)OCc1ccccc1 | inactive | inactive | inactive | inactive |  |  | inactive | inactive |  | inactive |  |  |  | 
9 | CC(C)CC(C)(O)C#CC(C)(O)CC(C)C (centres undefined) | inactive |  | inactive | inactive | 47.6 µM (active) and 48.6 µM (active) | inactive | inactive | inactive | inactive |  |  |  |  | 
10 | COC(=O)CCC(=O)OC | inactive | inactive | inactive | inactive | inactive | inactive | inactive |  |  | inactive |  |  |  | 
11 | Cc1ccc(C)c(O)c1C | inactive | inactive | inactive | inactive | inactive | inactive | inactive | inactive |  | inactive |  |  |  | 
12 | C=C(C)C1CC=C(C)CC1 (centres undefined) | inactive | inactive | inactive | inactive |  |  | inactive | inactive |  | inactive |  |  |  | 
13 | Cc1cccc(C(=O)O)c1 | inactive | inactive | inactive | inactive | inactive | inactive | inactive |  |  | inactive |  |  |  | 
14 | Cc1cccc(N(C)C(=S)Oc2ccc3ccccc3c2)c1 | inactive | inactive | inactive and 17.2 µM (active) | inactive | inactive and 21.7 µM (active) |  | inactive |  |  | inactive |  |  |  | 
15 | Cc1ncc[nH]1 | inactive | inactive | inactive | inactive | inactive | inactive | inactive |  |  | inactive |  |  |  | 
16 | C#C[C@]1(O)CC[C@H]2[C@@H]3CCC4=Cc5oncc5C[C@]4(C)[C@H]3CC[C@@]21C | inactive | inactive | inactive | inactive |  | inactive | inactive |  |  | inactive |  |  |  | 
17 | O=Cc1ccccc1O | inactive | inactive | inactive | inactive | inactive | inactive | inactive | inactive |  |  |  |  |  | 
18 | COc1ccc(OC)c(C(O)CNC(=O)CN)c1 (centres undefined) | inactive | inactive | inactive | inactive | inactive |  | inactive | inactive |  | inactive |  |  |  | 
19 | OC1CCCCCCCCCCC1 | inactive | inactive | inactive | inactive | 55 µM (active) and 54.5 µM (active) |  | inactive | inactive |  | inactive |  |  |  | 
20 | COc1cccc2c1C(=O)c1c(O)c3c(c(O)c1C2=O)C[C@@](O)(C(=O)CO)C[C@@H]3O[C@H]1C[C@H](N)[C@H](O)[C@H](C)O1 | inactive and 596 nM (active) and 243 nM (active) | inactive and 376 nM (active) | inactive |  | inactive and 2.73 µM (active) | inactive | inactive |  | inactive | inactive |  |  |  | 
21 | O=C(OCc1ccccc1)c1ccccc1O | inactive |  | inactive |  | 61.1 µM (active) | inactive | inactive | inactive |  | inactive |  |  |  | 
22 | CCCCCCCCCCCO | inactive | inactive | inactive and 61.1 µM (active) | inactive | inactive and 21.7 µM (active) | inactive | inactive | inactive |  | inactive |  |  |  | 
23 | CCCCC(CC)COP(=O)(OCC(CC)CCCC)OCC(CC)CCCC (centres undefined) | inactive | inactive | inactive | inactive | inactive |  | inactive |  |  |  |  |  |  | 
24 | Cc1[nH]c(=O)c(C#N)cc1-c1ccncc1 | inactive |  | inactive | inactive |  |  | inactive |  |  | inactive |  |  |  | 
25 | CCCCOCCOCCOCCO | inactive | inactive | inactive | inactive |  | inactive | inactive |  |  |  |  |  |  | 
26 | c1ccc2c(c1)Oc1ccccc1S2 | inactive | inactive | inactive | inactive |  | inactive | inactive |  |  | inactive |  |  |  | 
